Data as given in PubChem BioAssay (NCATS).
Results filed as inconclusive are left out. Where a call stands in place of a potency, no number is given. Calls of active or inactive are those of the source. Calls follow the shape of the dose curve; as a rule, active = well fitted inhibition curve with a large enough effect; inconclusive = small, poorly fitted or top-dose-only effect; inactive = flat fitted curve, though single readings scatter.

Assays:
Assay in all cases: qHTS profiling for inhibitors of Plasmodium falciparum proliferation (AID 504749); also: nearly all actives have a fitted effect of over 60% in size
Conditions in all cases: P. falciparum in erythrocytes, SYBR Green DNA, 72 h; series mostly up to 28.7 µM
CP203 = tested on: CP203
Summary of the method: (§1)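 P. falciparum-infected erythrocytes (0.3% parasitemia, 2.5% hematocrit final) were exposed to compounds for 72 h at 37 C in 5% CO2, then lysed with SYBR Green buffer overnight at room temperature; parasite DNA fluorescence was normalized to artemisinin and DMSO controls.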

CP211 = tested on: CP211
Summary of the method: as §1

CP215 = tested on: CP215
Summary of the method: as §1

CP217 = tested on: CP217
Summary of the method: as §1

CP237 = tested on: CP237
Summary of the method: as §1

CP238 = tested on: CP238
Summary of the method: as §1

CP247 = tested on: CP247
Summary of the method: as §1

CP250 = tested on: CP250
Summary of the method: as §1

CP252 = tested on: CP252
Summary of the method: as §1

CP256 = tested on: CP256
Summary of the method: as §1

CP260 = tested on: CP260
Summary of the method: as §1

CP262 = tested on: CP262
Summary of the method: as §1

CP265 = tested on: CP265
Summary of the method: as §1

CP266 = tested on: CP266
Summary of the method: as §1

CP268 = tested on: CP268
Summary of the method: as §1

CP269 = tested on: CP269
Summary of the method: as §1

CP286 = tested on: CP286
Summary of the method: as §1

CP291 = tested on: CP291
Summary of the method: as §1

CP297 = tested on: CP297
Summary of the method: as §1

CP305 = tested on: CP305
Summary of the method: as §1
Potency is read from the fitted curve at half-maximal effect.

Row | SMILES | Potency (CP203) | Potency (CP211) | Potency (CP215) | Potency (CP217) | Potency (CP237) | Potency (CP238) | Potency (CP247) | Potency (CP250) | Potency (CP252) | Potency (CP256) | Potency (CP260) | Potency (CP262) | Potency (CP265) | Potency (CP266) | Potency (CP268) | Potency (CP269) | Potency (CP286) | Potency (CP291) | Potency (CP297) | Potency (CP305)
1 | CC(C)Nc1ccc(Nc2ccccc2)cc1 | 8.49 µM (active) | 3.79 µM (active) | 4.26 µM (active) | 5.01 µM (active) | 7.94 µM (active) | 10 µM (active) | 4.47 µM (active) | 5.01 µM (active) | 7.08 µM (active) | 7.94 µM (active) | 5.62 µM (active) | 4.78 µM (active) | 11.2 µM (active) | 8.49 µM (active) | 10.7 µM (active) | 6.75 µM (active) | 8.91 µM (active) | 15.1 µM (active) | 4.78 µM (active) | 13.5 µM (active)
2 | Clc1ccc(Cl)cc1 | inactive | inactive | inactive | inactive | inactive | inactive | inactive | inactive | inactive | inactive | inactive | inactive | inactive | inactive | inactive | inactive | inactive | inactive | inactive | inactive
3 | C#CC(C)(O)CC (centres undefined) | inactive | inactive | inactive | inactive | inactive | inactive | inactive | inactive | inactive | inactive | inactive | inactive | inactive | inactive | inactive | inactive | inactive | inactive | inactive | inactive
4 | O=C(OCCN1CCCCC1)C(O)(c1ccccc1)c1ccccc1 | inactive | inactive | inactive | inactive | inactive | inactive | inactive | inactive | inactive | inactive | inactive | inactive | inactive | inactive | inactive | inactive | inactive | inactive | inactive | inactive
5 | CC[N+](C)(CC)CCOC(=O)C(O)(c1ccccc1)c1ccccc1 | inactive | inactive | inactive | inactive | inactive | inactive | inactive | inactive | inactive | inactive | inactive | inactive | inactive | inactive | inactive | inactive | inactive | inactive | inactive | inactive
6 | CCOC(=O)c1ccccc1C(=O)OCC | inactive | inactive | inactive | inactive | inactive | inactive | inactive | inactive | inactive | inactive | inactive | inactive | inactive | inactive | inactive | inactive | inactive | inactive | inactive | inactive
7 | O=C1CCCCC1CN1CCCCC1 (centres undefined) | inactive | inactive | inactive | inactive | inactive | inactive | inactive | inactive | inactive | inactive | inactive | inactive | inactive | inactive | inactive | inactive | inactive | inactive | inactive | inactive
8 | O[C@H]1[C@H]2[C@H](O)CCCN2C[C@H]1O | inactive | inactive | inactive | inactive | inactive | inactive | inactive | inactive | inactive | inactive | inactive | inactive | inactive | inactive | inactive | inactive | inactive | inactive | inactive | inactive
9 | O=C1CC[C@@]2(O)C3Cc4ccc(O)c5c4C2(CCN3CC2CC2)[C@H]1O5 (some centres undefined) | inactive | inactive | inactive | inactive | inactive | inactive | inactive | inactive | inactive | inactive | inactive | inactive | inactive | inactive | inactive | inactive | inactive | inactive | inactive | inactive
10 | CCC1(C)CC(=O)NC(=O)C1 | inactive | inactive | inactive | inactive | inactive | inactive | inactive | inactive | inactive | inactive | inactive | inactive | inactive | inactive | inactive | inactive | inactive | inactive | inactive | inactive
11 | COc1ccc(OC)c(C(O)C(C)N)c1 (centres undefined) | inactive | inactive | inactive | inactive | inactive | inactive | inactive | inactive | inactive | inactive | inactive | inactive | inactive | inactive | inactive | inactive | inactive | inactive | inactive | inactive
12 | O=P(O)(O)C(Cl)(Cl)P(=O)(O)O | inactive | inactive | inactive | inactive | inactive | inactive | inactive | inactive | inactive | inactive | inactive | inactive | inactive |  | inactive | inactive | inactive | inactive | inactive | inactive
13 | CC(=O)OO | inactive | inactive | inactive | inactive | inactive | inactive | inactive | inactive | inactive | inactive | inactive | inactive | inactive | inactive | inactive | inactive | inactive | inactive | inactive | inactive
14 | O=c1[nH]cc(N(CCCl)CCCl)c(=O)[nH]1 | inactive | inactive | inactive | inactive | inactive | inactive | inactive | inactive | inactive | inactive | inactive | inactive | inactive | inactive | inactive | inactive | inactive | inactive | inactive | inactive
